Test results published in PubChem BioAssay AID1117319 (Southern Research Institute, 2015).
Where “and” joins values, the source holds several entries; their conditions need not be identical. Equal entries are not always repeated. In all, about 260,000 compounds went through this assay and about 1,500 (0.58%) were called active. Roughly 5% stayed inconclusive and do not appear here. A selection follows. Measured potencies and affinities stand elsewhere. A number with no mark means an inactive call.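 The calls were made as follows: active = inhibition above a set limit at one or more doses, reproduced on every date tested; inconclusive = results disagree between test dates, or hit never tested in dose response; inactive = the rest.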

Biological target: Virion infectivity factor (Human immunodeficiency virus type 1 group M subtype B (isolate BH10)) + Virion infectivity factor (Human immunodeficiency virus type 1 group M subtype B (isolate BRU/LAI)) + Virion infectivity factor (Human immunodeficiency virus type 1 group M subtype B (isolate PCV12)) + Virion infectivity factor (Human immunodeficiency virus type 1 group M subtype B (isolate HXB2)) + DNA dC->dU-editing enzyme APOBEC-3G (Homo sapiens) (UniProt P69720+P69721+P69722+P69723+Q9HC16)
Assay: inhibitors of Vif binding to APOBEC3G peptide, primary screen, biochemical, TR-FRET, GST-Vif 1-94, biotin-A3G peptide, dose response retest (AID 1117319);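 also: Vif residues 1-94 fused to GST binding biotinylated APOBEC3G peptide 110-148; 0% = full assay without inhibitor and 100% = GST in place of GST-Vif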
Conditions: active compounds read high

Compound | inhibition
COc1ccc(-c2nc(SC(CC(=O)NCCO)c3cccs3)n[nH]2)cc1 (stereo not given) | -4.6%
Cc1ccc(-c2nnc(N3CCOCC3)c3ccccc23)cc1S(=O)(=O)N(C)C | -45.2%
Cc1nc(NCCc2ccccc2)c2nnn(Cc3ccccc3)c2n1 | -8.97%
COc1ccc(CC(=O)NCc2ccccc2F)cc1S(=O)(=O)N1CCOCC1 | -8.33%
Cc1ccccc1NC(=O)Cc1nc(COC(=O)COc2cccc(C)c2C)cs1 | -1.31%
Cc1ccc(-c2nn[nH]n2)o1 | -6.6%
COCCNC(=O)/C(C#N)=C/c1ccc(OC(=O)c2cccs2)c(OC)c1 | 12.9%
COCCNC(=O)/C(C#N)=C/c1cccc(/C=C(\C#N)C(=O)NCCOC)c1 | -1.66%
CCCN1C2CCCC1CC(NC(=O)c1ccccc1Br)C2 (stereo not given) | -0.94%
COc1cc(C2NC(=O)NC3=C2C(=O)OC3)cc(OC)c1OC (stereo not given) | -6.88%
Cn1cc(C(=O)Nc2ccc(Cl)cc2)c(C(F)(F)F)n1 | -6.34%
Cc1ccc(/C=C2/NC(=O)N(Cc3ccc(Br)cc3)C2=O)o1 | 18.3%
COc1ccc(Sc2ccc(/C=C3\C(=O)NN(c4ccccc4)C3=O)o2)cc1 | 27.1%
COc1ccc(NC(=O)CCC(=O)N/N=C/c2ccc([N+](=O)[O-])s2)cc1 | 23.7%
CCCN1C(=O)/C(=C/c2ccc(C)s2)NC1=S | 1.31%
COc1ccc(NCc2ccc([N+](=O)[O-])s2)cc1 | -7.61%
CCN1C(=O)/C(=C/c2ccc(C)s2)NC1=S | 20.4%
CC(=O)c1sc(NC(=O)c2ccc(F)cc2)nc1-c1ccccc1 | -5.82%
C[C@@H](CO)NC(=O)c1ccc2c3n(nc2c1)-c1ccccc1CO3 | -3.9%
COc1cccc(CN2CCC(n3nccc3NC(=O)C3CC3)CC2)c1 | 3.21%
CCCN1CCN(CC(O)COC(c2ccc(OC)cc2)c2ccc(OC)cc2)CC1 (stereo not given) | 3.65%
Cc1cccc(NC(=O)c2sc3nc(-c4ccc(F)cc4)cn3c2C)n1 | -26.2%
O=C(NC(=S)Nc1ccccc1N1CCCC1)c1cccc(F)c1 | 5.9%
COc1cc(/C=N/Nc2nc(=O)[nH]nc2C)cc([N+](=O)[O-])c1O | 5.18%

Compound | inhibition
O=C(NC1CCCCC1)c1ccccc1NC(=O)C1CC(=O)N(c2ccc(Cl)cc2)C1 (stereo not given) | 31.5%
NNc1nc(C(F)(F)F)nc2ccccc12 | -3.12%
C/C(O)=c1/ccc2cccc3nc(C)nc1c23 | 32.6%
Cc1ccc(S(=O)(=O)NC2CCCCC2)cc1C(=O)N1CCC(C(N)=O)CC1 | -4.11%
COCCN(CCOC)Cc1c(O)ccc2c1O/C(=C\c1ccco1)C2=O | 25.4%
CCc1ccc(/C=C2\Oc3c(ccc(O)c3CN3CCN(C)CC3)C2=O)cc1 | 29.7%
COc1ccccc1-c1coc2c(CN3CCCC(C)C3)c(O)ccc2c1=O (stereo not given) | -11.2%
Cc1ccc(/C=C2\Oc3c(ccc(O)c3CN3CCN(CCO)CC3)C2=O)cc1 | -6.62%
CCN1CCN(Cc2c(O)ccc3c2O/C(=C\c2ccccc2)C3=O)CC1 | -1.46%
CC(C)(C)c1ccc(/C=C2\Oc3c(ccc(O)c3CN3CCN(CCO)CC3)C2=O)cc1 | 2.03%
C=CCN1C(C(=O)c2ccccc2)=C(OC(=O)COc2ccccc2)c2ccccc2S1(=O)=O | -2.45%
COc1cc(OC)cc(-c2cc(N3C(=O)Nc4ccccc4N3O)n[nH]2)c1 | 2.06%
CCN(CC)CCCC(C)Nc1nccc2cccc(Cl)c12 (stereo not given) | -1%
C=CCn1c(SCC(=O)NCCOC)nc2scc(-c3ccco3)c2c1=O | 27.8%
C=CCn1c(SCC(=O)NCCCC(=O)OCC)nc2scc(-c3ccco3)c2c1=O | -13%
Cc1onc(-c2c(F)cccc2Cl)c1C(=O)Nc1nccs1 | -2.44%
Cc1onc(-c2c(F)cccc2Cl)c1C(=O)Nc1nnc(-c2ccccc2)s1 | -20.2%
CCN1CCN(C(=O)c2ccc(CSc3ccc(C)cc3)cc2)CC1 | -0.41%
O=C(Cn1c(=O)oc2ccccc21)Nc1ccc(S(=O)(=O)N2CCCCC2)cc1 | 16%
O=Cc1cccc(OCc2cccc3ccccc23)c1 | -9.48%
c1ccc(Cc2nnc3n2CCCCC3)cc1 | -1.19%
c1ccc2c(c1)CCCN2Cc1nnnn1C1CCCC1 | 4.12%
CSc1ccccc1NC(=O)CN(C)C(=O)c1c(C)nn(Cc2ccccc2)c1C | 0.13%
CN(Cc1ccco1)C(=O)c1c[nH]c2ccc(S(=O)(=O)Nc3ccc4c(c3)OCCO4)cc2c1=O | 11.3%

Compound | inhibition
CCc1ccc(NS(=O)(=O)c2ccc3[nH]cc(C(=O)N(C)Cc4ccco4)c(=O)c3c2)cc1 | 6.93%
CC(C)N(C(=O)[C@H]1C[C@H](CC(=O)NCCN2CCOCC2)C(=O)N2CCc3c([nH]c4ccc(Cl)cc34)[C@]12C)C(C)C | -2.31%
C=CCn1c(COc2cccc(C)c2)nnc1SCC(=O)NC(=O)NCc1ccco1 | 3.84% and 20.2%
C=CCn1c(COc2ccccc2F)nnc1SCC(=O)NC(=O)NCc1ccco1 | 13.7%
CC(C)(C)NC(=O)/C=C/c1cccs1 | -6.7%
COc1ccc(/C=C2/C(=O)N=C(N)N2C)cc1OC | -1.18%
CC(=O)c1ccc(Sc2nnnn2-c2ccccc2)c([N+](=O)[O-])c1 | 7.06%
COC(=O)c1ccc(Sc2nnnn2-c2ccccc2)c([N+](=O)[O-])c1 | 4.9%
Cc1csc(NC(=O)Cc2ccccc2[N+](=O)[O-])n1 | -11%
CN(C(=O)CSc1nnc2ccccn12)C1CCS(=O)(=O)C1 (stereo not given) | 5.32%
Cc1ccc(OCCCC(=O)Nc2ccc(S(N)(=O)=O)cc2)cc1 | -3.06%
O=C1C=C(Nc2cccnc2)c2ccccc2C1=O | -2.43%
O=C1C=C(Nc2ccccc2O)c2ccccc2C1=O | 29.9%
O=[N+]([O-])c1ccc(Cl)c(/C=N/N2CCN(Cc3ccc(Cl)cc3)CC2)c1 | -0.57%
CCOc1ccc(N/C(C)=C/C(=O)c2ccc(C)o2)cc1 | 1.46%
COc1cccc(C2Nc3ccc4ccccc4c3C3=C2C(=O)CCC3)c1O (stereo not given) | -3.25%
CC1(C)CC(=O)C2=C(C1)c1c(ccc3ccccc13)NC2c1ccco1 (stereo not given) | 7.86%
Cc1onc(-c2ccccc2Cl)c1C(=O)NCc1ccccn1 | -1.21%
COC(=O)COC(=O)CC(CC(N)=O)c1ccccc1 (stereo not given) | -2.81%
COC(=O)Nc1nc2c(C)cccc2s1 | 1.68%
Cc1cc(C(=O)Nc2nc3c(C)cccc3s2)c(C)o1 | 17.4%
Cc1c(C(=O)c2ccc([N+](=O)[O-])cc2)c(=O)n(C)c(=O)n1C | -3.13%
CCC(=O)N1CCC2(CC1)Oc1ccc(F)cc1C(=O)C21CC(c2cccnc2)=NO1 (stereo not given) | 3.73%
CCOC(=O)C(=O)Cc1nc2ccccc2s1 | -1.72%

Compound | inhibition
CCOC(=O)C(Cc1ccnnc1)=NO | -0.8%
Cc1nc2sc(C(c3ccco3)N3CCN(c4ccc(F)cc4)CC3)c(O)n2n1 (stereo not given) | 13.8%
Cc1cc(C(=O)CN2CCCC2)c(C)n1-c1ccc(Cl)cc1 | 1.44%
CC(=O)Oc1ccc2c(c1)C(=O)c1ccccc1CO2 | 7.33%
O=C(Oc1ccc2c(c1)C(=O)c1ccccc1CO2)c1ccccc1 | 1.85%
COc1ccc(CNC(=O)COC(=O)c2cccc(S(=O)(=O)N3CCOCC3)c2)cc1 | 10.9%
COc1ccc(NC(=O)c2cnc3n(c2=O)CCS3)cc1OC | 10.7%
CCOc1ccc(/C=C(\C(=O)O)c2ccc(S(=O)(=O)N3CCOCC3)s2)cc1OC | 28.4%
O=S(=O)(Cc1cc(Sc2ccc(Cl)cc2)nc(-c2ccccc2)n1)c1ccccc1 | 3.1%
O=C1C2C(C(=O)N1Cc1ccco1)C1C=CC2C12CC2 (stereo not given) | -1.81%
CC1CN(Cc2ccco2)C(=S)NC1=O (stereo not given) | 1.05%
O=C1CC(=O)N(Cc2cccs2)C(=O)N1 | 18%
O=C1CCN(Cc2ccco2)C(=S)N1 | 3.3%
COc1ccc(-n2c(=O)c(CCC(=O)N(C)Cc3cccs3)nc3ccccc32)cc1 | -5.63%
COc1ccccc1NS(=O)(=O)c1ccc(C)c(C(=O)NCC2(N(C)C)CCCCC2)c1 | -8.71%
Cc1nc2ccc(F)cc2cc1C(=O)NC(C)C | -0.13%
CCOC(=O)c1cc2cc(OC)ccc2nc1C | 4.64%
CCc1nc(NCc2ccc3c(c2)OCO3)c2oc3ccccc3c2n1 | 5.19%
CCNC(=O)CN(c1ccc(CC)cc1)S(C)(=O)=O | -1.87%
Cc1nc(Nc2ccc(Cl)c(Cl)c2)sc1C(/C=C/c1ccc2c(c1)OCO2)=NNc1ccc([N+](=O)[O-])cc1[N+](=O)[O-] | 0.47%
CCCN(CC(=O)Nc1ccccc1OC)C(=O)Cn1[nH]c(=O)c2ccccc2c1=O | -0.74%
O=C(O)/C(=C\c1cccc(F)c1)c1ccc(S(=O)(=O)N2CCCC2)s1 | 18.6%
O=C(O)/C(=C\c1cccc(O)c1)c1ccc(S(=O)(=O)N2CCCC2)s1 | 14.8%
